# Screens: PubChem BioAssay, National Center for Advancing Translational Sciences (NCATS)
# Shown are actives, neighbours in structure and some others; about 4.7% of the full set was active somewhere.
# D1 ag – human D1 receptor agonism; HEK293 T-REx D1 cells, calcium flux, agonist mode; actives 1% (n = 360,000); AID 504660; activation, % at 2 µM; P21728
#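 Inducible HEK293 T-REx D1 cells, force-coupled to calcium signalling, were plated at 4000 cells/well with tetracycline and held overnight at 30 C. After no-wash calcium dye loading, compound-evoked calcium rise over 180 s flagged agonists.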
# TRHR enhancer – TRH receptor (human) allosteric enhancement | P34981 | TRHR cells, fluo-8 calcium fluorescence, EC20 TRH enhancement | enhancement, % at 2 µM | actives 0.66% (n = 360,000) | AID 493056; in the data active = enhancement above about 30%
# Target sequence (P34981 whole entry, looked up): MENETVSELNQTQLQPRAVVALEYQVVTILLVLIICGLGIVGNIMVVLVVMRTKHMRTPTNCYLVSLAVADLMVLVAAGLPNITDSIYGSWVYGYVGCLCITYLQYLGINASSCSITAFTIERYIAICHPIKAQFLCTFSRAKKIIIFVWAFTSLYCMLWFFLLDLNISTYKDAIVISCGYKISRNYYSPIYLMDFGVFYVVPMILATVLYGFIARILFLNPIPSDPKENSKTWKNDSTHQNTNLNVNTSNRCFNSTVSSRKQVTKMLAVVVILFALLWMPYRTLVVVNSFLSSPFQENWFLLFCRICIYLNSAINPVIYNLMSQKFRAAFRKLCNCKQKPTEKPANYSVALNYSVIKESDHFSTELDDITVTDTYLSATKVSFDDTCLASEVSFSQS
#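 Enhancer read-out: after compound pinning and an initial kinetic agonist-mode read, an EC20 of TRH (10 nM final) was injected and fluo-8 calcium signal (Ex 480/Em 530) followed at 1 s/cycle for 100 cycles in TRHR-expressing cells.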
# D1 potentiator – enhances dopamine response at the human D1 receptor; potentiation, % at 10 µM; HEK293 TREx D1 cells, calcium flux, dopamine EC20 potentiation; AID 504651; actives 0.036% (n = 360,000); P21728; in the data active = potentiation above about 30%
# D1 antag – human D1 dopamine receptor antagonism. P21728. HEK293 TREx D1 cells, calcium flux, dopamine EC80; stronger effect = lower value. activity change, negative = inhibition, % at 10 µM. actives 3.2% (n = 360,000). AID 504652; in the data active = activity change below about -30%
#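 Compound effects on dopamine-evoked calcium signalling were measured in tetracycline-induced HEK293 Trex D1 cells. Dopamine at EC80 followed a 180 s compound pre-read, and fluorescence was tracked kinetically for 180 s more.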
# TRHR ag – TRH receptor (human) agonism | P34981 | TRHR cells, calcium flux fluo-8, FDSS agonist mode | activation, % at 2 µM | actives 0.18% (n = 360,000)
#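 Steps: seed TRHR cells overnight; add fluo-8 no-wash Ca dye, RT 30 min–1.5 h; record 10 s baseline; pin-transfer compounds; monitor fluorescence 1 cycle/s for the agonist window. Calcium increases flag candidate agonists.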
# Numbers stand for hits; i = inactive; nt = no result shown. Rule as the data show it, unless noted: active = activation above about 30%; inactive = the rest.
SMILES,D1 ag,TRHR enhancer,D1 potentiator,D1 antag,TRHR ag
Cc1n[nH]c(C)c1CCCCOc1ccccc1,i,i,i,-32.2,i
O=C(O)COc1ccccc1/C=N/NC(=O)CSc1nnc(SCc2cccc3ccccc23)s1,35.0,i,i,i,i
COc1ccc(OC)c(CNc2ncc(-c3ccc(F)cc3)n2C)c1,i,i,i,-55.0,i
COc1ccc(F)cc1S(=O)(=O)N1CCCC(C)C1 (stereo not given),i,i,i,i,i
CCn1cc(CNC(=O)c2cc(-c3ccc(C)cc3)nc3ccc(Br)cc23)c(C)n1,i,i,i,i,i
Cc1ccc2nc(-c3cc(NC(=O)COc4ccc(C)c(C)c4)ccc3Cl)oc2c1,i,i,i,i,i
Cc1ccccc1C(=O)N=c1ccn(-c2nc3ccccc3nc2NS(=O)(=O)c2ccccc2)cc1,39,i,i,i,i
COC(=O)c1cc2oc(C)cc2n1Cc1ccccc1Cl,i,i,i,i,i
COc1ccccc1CNS(=O)(=O)c1ccc2c(c1)NC(=O)CC(=O)N2,i,i,i,-33,i
NC(=S)Cc1ccc(Cl)cc1Cl,i,i,i,i,i
O=c1c2cnn(-c3ccccc3)c2ncn1Cc1cccnc1,i,i,i,i,i
O/N=C(/CCc1ccccc1)c1ccc2c(c1)OCCO2,i,i,i,-41,i
CC(C)Cc1nn2c(=O)cc(COC(=O)c3cccc(NC(=O)CCc4ccccc4)c3)nc2s1,i,i,i,i,i
CC1=CC(C)(C)Nc2ccc(OS(=O)(=O)c3ccc(C)cc3)cc21,i,i,i,i,i
COc1ccc(OC)c(CCNC(=O)c2c(C)oc3ncn(CC(C)C)c(=O)c23)c1,i,i,i,i,i
O=C(NCCCN1CCOCC1)c1ccc2c(c1)N(Cc1ccccc1)C(=O)c1ccccc1S2,i,i,i,i,i
Cc1ccc(C)c(S(=O)(=O)N2CCN(C(=O)C3CCN(c4ncnc5sc(C)c(C)c45)CC3)CC2)c1,i,34,i,i,i
O=C(O)COc1ccccc1/C=N/NC(=O)Cc1csc(Nc2cccc(C(F)(F)F)c2)n1,i,36.3,i,i,i
C=C(C)Cn1c(SCC(=O)N/N=C/c2ccccc2)nc2ccccc2c1=O,i,i,i,i,i
Cc1ccc(C(CNC(=O)Nc2ccc(Cl)cc2)N2CCN(C)CC2)cc1 (stereo not given),i,i,i,-44.0,i
CC(C)N(c1ccccc1)c1ccc(NC(=S)NCCN(C)C)cc1,34,i,i,i,i
CCOc1ccccc1NC(=O)CSc1nnc(N)s1,i,i,i,i,i
COc1ccc(CCC(C)NCc2cc(OC)cc(OC)c2)cc1 (stereo not given),i,i,i,i,i
COC(=O)N=Nc1c(O)[nH]c2ccc(Br)cc12,i,i,i,i,i
O=C(NC1CCCCCCC1)c1ccco1,i,i,i,-31.0,i
SMILES,D1 ag,TRHR enhancer,D1 potentiator,D1 antag,TRHR ag
O=C(NCCc1c[nH]c2ccccc12)c1ccc([N+](=O)[O-])cc1,i,i,i,-48.9,i
O=C(COC(=O)CNC(=O)c1ccc(Cl)cc1Cl)NNC(=O)c1ccccc1,i,i,i,i,i
CSc1ccc2c(c1)C(N1CCN(C)CC1)Cc1ccccc1S2 (stereo not given),i,i,i,-87,i
Fc1cccc(Cl)c1CSc1nnc(CNc2ccccc2)o1,i,i,i,-40.7,i
CCc1sc(C(=O)N2CCCN(C)CC2)cc1Br,i,i,i,i,i
C[C@]12CCC(O)CC1CCC1C2CC[C@]2(C)C(c3cc(C(F)(F)F)n[nH]3)CCC12 (stereo not given in full),43,i,i,i,i
CCCn1c(CN(C)Cc2ccccc2)nc2c1c(=O)n(C)c(=O)n2C,i,i,i,-43,i
O=C(OCC(=O)N1CCCc2ccccc21)c1cnc(Cl)c(Cl)c1,41,i,i,i,i
O=Nc1c(O)n(Cc2cccc(C(F)(F)F)c2)c2ccccc12,69,i,i,i,i
O=C(NC1CCCC1)c1cc2cc(Br)ccc2o1,i,i,i,-78.2,i
Cc1cc(NO)c(C(C)C)cc1N=O,36.4,i,i,i,i
N#Cc1ccc(CN2CCN(C(=O)CCNS(=O)(=O)c3ccc(F)c(Cl)c3)CC2)cc1,i,i,nt,i,i
Cc1ccc(CNC(=O)Cn2c(=O)n(-c3ccc(C)cc3)c(=O)c3c2c2cc(C)ccc2n3C)cc1,i,i,i,i,i
CCn1c(C(=O)O)c(CC(=O)Nc2cccc(C(F)(F)F)c2)c2ccccc21,i,i,i,i,i
CC1Cc2ccccc2N1S(=O)(=O)c1cccc(C(=O)NCc2ccncc2)c1 (stereo not given),i,i,nt,-54.1,i
CC(=O)c1sc(NC(=O)C2CCCN2S(=O)(=O)c2ccccc2F)nc1C (stereo not given),i,i,i,i,i
CC(=O)c1ccccc1OCCOCCOc1ccccc1C(C)=O,i,i,i,-34,i
Cc1ccc(N=C(NO)c2cnccc2C(F)(F)F)c(C)c1,i,32,i,i,i
CCOc1cc2sc(N3CCC(C(=O)Nc4ccc(C)cc4)CC3)nc2cc1Br,i,i,i,-58,i
COc1ccc(S(=O)(=O)N2CCCOC2CNC(=O)C(=O)NCc2ccncc2)cc1 (stereo not given),i,i,i,i,i
COc1ccc(Cl)cc1NC(=O)NCc1ccccn1,i,i,i,i,i
CCOc1ccccc1N1CCN(C(=O)Nc2ccc(F)c(Cl)c2)CC1,i,i,i,i,i
CSc1ccc(/C=C/c2nc3ccccc3n2S(=O)(=O)c2cccc(Cl)c2)cc1,i,i,i,i,i
CCCN1C2CCCC1CC(NC(=O)c1ccc(Br)cc1)C2 (stereo not given),i,i,i,-47.7,i
CC(C)(C)NC(=O)CCn1nc(-c2ccc(Cl)cc2)c2ccccc2c1=O,i,i,i,i,i
SMILES,D1 ag,TRHR enhancer,D1 potentiator,D1 antag,TRHR ag
COc1ccc(CCNC(=O)CCc2c(C)c3ccc(O)c(C)c3oc2=O)cc1,i,i,i,i,i
CC(C)NC(=O)Cn1nc(N2CCN(c3ccccc3)CC2)ccc1=O,i,i,i,i,i
CCOc1ncccc1C(=O)OCC(=O)Nc1ccc2c(c1)OCCO2,i,i,i,i,i
Fc1ccc(COc2ccc3ccccc3c2CNc2nn[nH]n2)cc1,i,i,i,i,i
Cc1ccccc1C(=O)NCc1ccc2c(c1)CCN2C(=O)c1ccccc1,i,i,i,-41,i
O=C(O)CCc1ccc(-c2ccccc2)n1CC(=O)Nc1ccccc1C(F)(F)F,i,i,i,i,i
CC(O)[C@H]1CC[C@H]2[C@@H]3CC[C@H]4C[C@H](O)CC[C@]4(C)[C@H]3[C@H](O)C[C@]12C (stereo not given in full),72,i,i,-50,i
